# Assay results from PubChem BioAssay (NCATS).
# Values joined by “and” are separate entries in the source; they are usually repeats but may differ in a detail not shown here. Identical values can stand only once. Unmarked numbers belong to inactive results. Inconclusive results are not listed. Entries that show only a call come without a potency. A structure can be active in one record and inactive in another. Active and inactive are the calls of the source. Calls come from the whole dose curve; as a rule, active = well fitted curve in the direction sought with a large enough effect; inconclusive = small, poorly fitted or top-dose-only effect, or another doubt; inactive = no such curve, though single readings can be large; an effect the other way counts as inactive or inconclusive.
# Tests used:
# [1] = test system: Zika virus NS2B-NS3 protease (unlinked complex); test: Primary screen GU Rhodamine qHTS for Zika virus inhibitors: Unlinked NS2B-NS3 protease assay (AID 1347159); note: nearly all actives have a fitted effect of over 60% in size
# Method in brief: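 Percent inhibition derives from the 15-min fluorescence change (ex 480, em 540 nm), normalized to no-enzyme and no-inhibitor wells. Reactions contained 25 nM NS2B-NS3 complex and 1.5 microM substrate in 10 mM Tris-HCl pH 8.0.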
# [2] = test system: Zika virus NS2B-NS3 protease (linked construct); test: Primary screen NINDS Rhodamine qHTS for Zika virus inhibitors (AID 1347160); note: nearly all actives have a fitted effect of over 55% in size
# Method in brief: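 In 10 mM Tris-HCl pH 8.0 containing 0.01% Tween 20, linked NS2B-NS3 protease (25 nM final) is exposed to test compounds for 15 min. Cleavage of 1.5 microM Rhodamine110 substrate is tracked by fluorescence over 15 min.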
# [3] = target: Calcium and integrin-binding protein 1 (Homo sapiens) (UniProt Q99828); test: Primary qHTS for Identification of Calcium Integrin Binding Protein 1 (CIB1) Competitor (AID 1508620);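 note: GST tagged CIB1 binding a fluorescein labelled alphaIIb integrin peptide tracer; top concentration of the series differs between compounds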
# Sequence of Calcium and integrin-binding protein 1 (Homo sapiens) (Q99828 whole entry, looked up): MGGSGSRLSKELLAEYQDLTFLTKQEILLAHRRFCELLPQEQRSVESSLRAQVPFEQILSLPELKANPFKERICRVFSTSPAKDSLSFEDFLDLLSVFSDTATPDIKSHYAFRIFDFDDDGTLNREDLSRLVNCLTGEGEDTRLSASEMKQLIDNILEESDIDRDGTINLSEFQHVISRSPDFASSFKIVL
# Method in brief: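 Fluorescence polarization competition: CIB1-GST (1 uM final) preincubated with compound 15 min at room temperature, then FITC-labeled alphaIIb peptide (100 nM final) added for another 15 min. Polarization read at Ex 480/Em 540.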
# [4] = Primary qHTS for inhibitors of nuclear receptor binding SET domain protein 2 (NSD2) in an isogenic RCH-ACV NSD2 p.E1099K mutant (9B) (AID 1645876); note: nearly all actives have a fitted effect of over 70% in size; note: potency is the fitted concentration of half-maximal effect
# [5] = Primary qHTS for inhibitors of nuclear receptor binding SET domain protein 2 (NSD2) in an RCH-ACV wild type WT cells (2C) (AID 1645877); note: nearly all actives have a fitted effect of over 70% in size; note: potency is the fitted concentration of half-maximal effect
# [6] = target: Glutathione peroxidase 1 (Homo sapiens) (UniProt P07203); test: Primary qHTS Assay for Inhibitors of Recombinant Selenoprotein Glutathione Peroxidase 1 (GPX1) (AID 1845191); note: nearly all actives have a fitted effect of over 65% in size; note: potency is the fitted concentration of half-maximal effect
# Sequence of Glutathione peroxidase 1 (Homo sapiens) (P07203 whole entry, looked up): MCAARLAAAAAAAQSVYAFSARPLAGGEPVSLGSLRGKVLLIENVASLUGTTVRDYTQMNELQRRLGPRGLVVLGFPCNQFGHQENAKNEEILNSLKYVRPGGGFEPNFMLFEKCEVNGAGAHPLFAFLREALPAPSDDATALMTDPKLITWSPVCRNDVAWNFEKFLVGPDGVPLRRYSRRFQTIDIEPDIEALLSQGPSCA
# Method in brief: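 Recombinant GPX1 (10 nM final) was preincubated with compound for 30 min at room temperature, then reacted with 1 mM GSH, 0.5 mM CHP, 0.5 mM NADPH and 100 nM glutathione reductase; NADPH fluorescence (340/450 nm) was read at 0 and 15 min.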
# [7] = target: Phospholipid hydroperoxide glutathione peroxidase GPX4 (Homo sapiens) (UniProt P36969); test: Primary qHTS Assay for Inhibitors of Recombinant Selenoprotein Glutathione Peroxidase 4 (GPX4) (AID 1845192); conditions: outcome: dose series up to 50 µM unless noted; note: nearly all actives have a fitted effect of over 65% in size
# Sequence of Phospholipid hydroperoxide glutathione peroxidase GPX4 (Homo sapiens) (P36969 whole entry, looked up): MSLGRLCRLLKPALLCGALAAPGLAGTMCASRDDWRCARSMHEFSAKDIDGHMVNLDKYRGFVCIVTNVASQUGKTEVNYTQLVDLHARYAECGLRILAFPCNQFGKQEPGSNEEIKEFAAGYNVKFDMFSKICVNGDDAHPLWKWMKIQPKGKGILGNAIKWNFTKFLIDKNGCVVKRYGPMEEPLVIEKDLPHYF
# Method in brief: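 GR-coupled readout: 100 nM GR, 1 mM GSH, 0.5 mM NADPH; NADPH fluorescence (ex 340/em 450 nm) read at t=0 and after 15 min RT. GPX4 200 nM, preincubated 30 min with compound; substrate 0.5 mM CHP.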
# [8] = target: Luciferin 4-monooxygenase (Photinus pyralis) (UniProt P08659); test: Primary firefly luciferase (FLuc) qHTS assay for identification of artifact compounds. (AID 1845220); note: nearly all actives have a fitted effect of over 60% in size
# Method in brief: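 qHTS, 15 min compound preincubation with substrate (10 uM luciferin, 10 uM ATP) at RT, then 10 nM FLuc; 5 min; luminescence; % inhibition vs no-enzyme/DMSO controls, 4-parameter Hill fit.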
# [9] = test system: Nanoluciferase (engineered Oplophorus gracilirostris luciferase); test: Primary Nanoluciferase (NLuc) qHTS assay for identification of artifact compounds. (AID 1845222)
# Method in brief: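 Luminescence read-out of secreted NLuc in S16 cell conditioned medium (1:55); compounds tested with 15 min RT preincubation, then Nano-Glo substrate 1:100, 5 min. % inhibition vs no-enzyme and DMSO controls, 4-parameter Hill fit.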
# C33A = test: Primary qHTS to identify gynecologic anti-cancer compounds using libraries of approved drugs and bioactive compounds (AID 1345084); conditions: Gynecologic cancer cell panel viability, ATPlite luminescence, 48 h; series mostly up to 57.5 µM; note: nearly all actives have a fitted effect of over 55% in size
# Method in brief: (§1)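 Cytotoxicity screen measuring ATP content by luciferase luminescence. Each compound is applied at five concentrations for 48 h at 37 C with 5% CO2.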
# CASKI = test: as above; conditions: Gynecologic cancer cell panel viability, ATPlite luminescence, 48 h; series mostly up to 57.5 µM
# Method in brief: as §1
# Es-2 = test: as above; conditions: Gynecologic cancer cell panel viability, ATPlite luminescence, 48 h; series mostly up to 57.5 µM
# Method in brief: as §1
# HeLa = test: as above; conditions: Gynecologic cancer cell panel viability, ATPlite luminescence, 48 h; series mostly up to 57.5 µM
# Method in brief: as §1
# Hek293T = test: as above; conditions: Gynecologic cancer cell panel viability, ATPlite luminescence, 48 h, control line for the selectivity index; series mostly up to 57.5 µM
# Method in brief: as §1
# JEG-3 = test: as above; conditions: Gynecologic cancer cell panel viability, ATPlite luminescence, 48 h; series mostly up to 57.5 µM
# Method in brief: as §1
# OV90 = test: as above; conditions: Gynecologic cancer cell panel viability, ATPlite luminescence, 48 h; series mostly up to 57.5 µM
# Method in brief: as §1
# Tov-21-G = test: as above; conditions: Gynecologic cancer cell panel viability, ATPlite luminescence, 48 h; series mostly up to 57.5 µM
# Method in brief: as §1
# Tov112D = test: as above; conditions: Gynecologic cancer cell panel viability, ATPlite luminescence, 48 h; series mostly up to 57.5 µM
# Method in brief: as §1
# [10] = Primary redox qHTS assay for identification of artifact compounds. (AID 1845223)
# Method in brief: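 Amplex Red (25 uM) and HRP (250 mU/mL) in HBSS, with compounds for 15 min, then 250 uM DTT for 30 min, room temperature, dark. Fluorescence 525/598 nm read; normalized to DMSO and 10 uM DA3003; Hill fit.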
# PA-1 = test: Primary qHTS to identify gynecologic anti-cancer compounds using libraries of approved drugs and bioactive compounds (AID 1345084); conditions: Gynecologic cancer cell panel viability, ATPlite luminescence, 48 h; series mostly up to 57.5 µM; note: nearly all actives have a fitted effect of over 55% in size
# Method in brief: as §1
smiles,measurement,setting,value
CC1CCC(n2c3cnccc3c3cnc(Nc4ccc5c(n4)CCN(C(=O)CO)C5)nc32)CC1 (stereo not drawn),Potency,[1],inactive
same,Potency,[2],inactive
same,outcome,[3],inactive
same,Potency,[4],2.59 µM (active)
same,"activity change, negative = viability loss",[4],-24.3% [at 9.23 µM]
same,Potency,[5],2.31 µM (active)
same,Potency,[6],inactive
same,Potency,[7],inactive
same,Potency,[8],inactive
same,Potency,[9],inactive
same,Potency,C33A,inactive
same,Potency,CASKI,inactive
same,Potency,Es-2,inactive
same,Potency,HeLa,inactive
same,Potency,Hek293T,inactive
same,Potency,JEG-3,inactive
same,Potency,OV90,inactive
same,Potency,Tov-21-G,inactive
same,Potency,Tov112D,inactive
CC1CCC2C(C)(C)C(O)CCC2(C)C12Cc1c(O)cc3c(c1O2)CN(C(CCCN=C(N)N)C(=O)O)C3=O (stereo not drawn),Potency,[1],inactive
same,Potency,[2],inactive
same,Potency,[5],8.93 µM (active)
same,Potency,[6],inactive
same,Potency,[7],inactive
same,Potency,[8],inactive
same,Potency,[9],inactive
same,Potency,[10],inactive
same,Potency,C33A,inactive
same,Potency,CASKI,inactive
same,Potency,Es-2,inactive
same,Potency,HeLa,inactive
same,Potency,JEG-3,inactive
same,Potency,OV90,inactive
same,Potency,Tov-21-G,inactive
CCCCOc1ccc(-c2cncc(C(=O)NCc3cccnc3N3CCOCC3)c2)cc1Cl,Potency,[1],inactive
same,Potency,[2],inactive
same,Potency,[4],inactive
same,Potency,[5],inactive
same,Potency,[6],inactive
same,Potency,[7],inactive
same,Potency,[8],inactive
same,Potency,[9],inactive
same,Potency,C33A,inactive
same,Potency,CASKI,inactive
same,Potency,Es-2,inactive
same,Potency,HeLa,inactive
same,Potency,Hek293T,inactive
same,Potency,JEG-3,inactive
same,Potency,OV90,inactive
same,Potency,PA-1,inactive
same,Potency,Tov-21-G,inactive
same,Potency,Tov112D,inactive
OCC(CO)(CO)NCC(O)Cn1c2ccc(Cl)cc2c2cc(Cl)ccc21 (stereo not drawn),Potency,[1],inactive
same,Potency,[2],inactive
same,outcome,[3],inactive
same,Potency,[4],20.5 µM (active)
same,Potency,[5],20.5 µM (active)
same,Potency,[6],inactive
same,Potency,[7],inactive
same,Potency,[8],inactive
same,Potency,[9],inactive
same,Potency,C33A,inactive
same,Potency,CASKI,inactive
same,Potency,Es-2,inactive
same,Potency,HeLa,inactive
same,Potency,Hek293T,inactive
same,Potency,JEG-3,inactive
same,Potency,OV90,inactive
same,Potency,PA-1,inactive
same,Potency,Tov-21-G,inactive
same,Potency,Tov112D,inactive
O=S(=O)(c1cccc2ccccc12)n1ccc2ccc(N3CCN4CCCC4C3)cc21 (stereo not drawn),Potency,[1],inactive
same,Potency,[2],inactive
same,outcome,[3],inactive
same,Potency,[4],14.5 µM (active)
same,Potency,[5],14.5 µM (active)
same,Potency,[6],inactive
same,Potency,[7],inactive
same,Potency,[8],inactive
same,Potency,[9],inactive
same,Potency,C33A,inactive
same,Potency,CASKI,inactive
same,Potency,Es-2,inactive
same,Potency,HeLa,inactive
same,Potency,Hek293T,inactive
same,Potency,JEG-3,inactive
same,Potency,OV90,inactive
same,Potency,Tov-21-G,inactive
same,Potency,Tov112D,inactive
COCCOCCOc1ccc(C2=N[C@@](C)(C(=O)O)CS2)c(O)c1,Potency,[5],10.3 µM (active)
same,Potency,[6],inactive
same,Potency,[7],inactive
same,Potency,[8],inactive
same,Potency,[9],inactive
same,Potency,C33A,inactive
same,Potency,CASKI,inactive
same,Potency,Es-2,inactive
same,Potency,HeLa,inactive
same,Potency,Hek293T,inactive
same,Potency,JEG-3,inactive
same,Potency,Tov-21-G,inactive
CC(C)(C)c1ccc(CNC(=S)NCc2ccc(NS(C)(=O)=O)c(F)c2)cc1,Potency,[2],inactive
same,Potency,[4],20.5 µM (active)
same,Potency,[5],12.9 µM (active)
same,Potency,[6],14.3 µM (active)
same,Potency,[7],inactive
same,Potency,[8],inactive
same,Potency,[9],inactive
same,Potency,C33A,inactive
same,Potency,CASKI,inactive
same,Potency,Es-2,inactive
same,Potency,HeLa,inactive
same,Potency,Hek293T,inactive
same,Potency,OV90,inactive
same,Potency,PA-1,inactive
same,Potency,Tov-21-G,inactive
same,Potency,Tov112D,inactive
CC(=O)c1c(OCCN2CCCCC2)c(OCCC(C)c2ccc(F)cc2)c2oc(C)nc2c1C (stereo not drawn),Potency,[1],inactive
same,Potency,[2],inactive
same,outcome,[3],inactive
same,Potency,[6],inactive
same,Potency,[7],inactive
same,Potency,[8],inactive
same,Potency,[9],inactive
same,Potency,C33A,inactive
same,Potency,CASKI,inactive
same,Potency,Es-2,inactive
same,Potency,HeLa,inactive
same,Potency,JEG-3,inactive
same,Potency,OV90,inactive
same,Potency,Tov-21-G,inactive
same,Potency,Tov112D,inactive
CC(C)CCC[C@@H](C)[C@H]1CC[C@H]2[C@@H]3CC=C4C[C@@H](OC(=O)NCCN(C)C)CC[C@]4(C)[C@H]3CC[C@]12C,Potency,[1],inactive
same,Potency,[2],inactive
same,outcome,[3],inactive
same,Potency,[7],inactive
same,Potency,[8],inactive
same,Potency,[9],inactive
same,Potency,[10],inactive
same,Potency,C33A,inactive
same,Potency,Es-2,inactive
same,Potency,HeLa,inactive
same,Potency,Hek293T,inactive
same,Potency,JEG-3,inactive
same,Potency,OV90,inactive
same,Potency,PA-1,inactive
same,Potency,Tov-21-G,inactive
same,Potency,Tov112D,inactive
Cn1cc(-c2cnc3ccc4ccc(CS(=O)(=O)NCc5ccccn5)cc4c(=O)c3c2)cn1,Potency,[1],inactive
same,Potency,[2],inactive
same,Potency,[4],20.9 µM (active)
same,Potency,[5],23 µM (active)
same,Potency,[6],inactive
same,Potency,[7],inactive
same,Potency,[8],inactive
same,Potency,[9],inactive
same,Potency,[10],inactive
same,Potency,C33A,inactive
same,Potency,CASKI,inactive
same,Potency,Es-2,inactive
same,Potency,HeLa,inactive
same,Potency,Hek293T,inactive
same,Potency,JEG-3,inactive
same,Potency,OV90,inactive
same,Potency,PA-1,inactive
same,Potency,Tov-21-G,inactive
N#Cc1c[nH]c2c(C(=O)N3CCN(CCc4ccc(F)cc4)CC3)cccc12,Potency,[1],inactive
same,outcome,[3],inactive
same,Potency,[6],inactive
same,Potency,[7],inactive
same,Potency,[8],inactive
same,Potency,[9],inactive
same,Potency,[10],inactive
same,Potency,C33A,inactive
same,Potency,CASKI,inactive
same,Potency,Es-2,inactive
same,Potency,HeLa,inactive
same,Potency,Hek293T,inactive
same,Potency,JEG-3,inactive
same,Potency,OV90,inactive
same,Potency,PA-1,inactive
same,Potency,Tov-21-G,inactive
same,Potency,Tov112D,inactive
CC(C)N(CCCNC(=O)Nc1ccc(C(C)(C)C)cc1)C[C@H]1O[C@@H](n2cc(Br)c3c(N)ncnc32)[C@H](O)[C@@H]1O,Potency,[2],inactive
same,outcome,[3],inactive
same,Potency,[4],12.9 µM (active) and 16.6 µM (active)
same,Potency,[5],12.9 µM (active) and 14.8 µM (active)
same,Potency,[7],inactive
same,Potency,[8],inactive
same,Potency,[9],inactive
same,Potency,C33A,inactive
same,Potency,CASKI,inactive
same,Potency,Es-2,inactive
same,Potency,HeLa,inactive
same,Potency,Hek293T,inactive
same,Potency,JEG-3,inactive
same,Potency,OV90,inactive
same,Potency,Tov-21-G,inactive
same,Potency,Tov112D,inactive
CC[C@H](CO)Nc1nc(Nc2cccc(-c3ccccn3)c2)c2ncn(C(C)C)c2n1,Potency,[1],inactive
same,Potency,[2],inactive
same,Potency,[5],16.3 µM (active)
same,Potency,[6],inactive
same,Potency,[7],inactive
same,Potency,[8],inactive
same,Potency,[9],inactive
same,Potency,C33A,inactive
same,Potency,CASKI,inactive
same,Potency,Es-2,inactive
same,Potency,HeLa,inactive
same,Potency,Hek293T,inactive
same,Potency,JEG-3,inactive
same,Potency,Tov112D,inactive
